PP5 primary: PP5 phosphatase inhibitors, primary screen, biochemical, fluorescence. inhibition, % at 6.7 µM. purified PP5c, OMFP substrate fluorescence. 0.18% of 320,000 active. Serine/threonine-protein phosphatase 5 (Homo sapiens), P53041;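 active means inhibition above the campaign's mean inhibition across all tested compounds plus 3 SD, cut at about 9.5% in these data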;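 further: 0% = DMSO only and 100% = 100 µM cantharidin control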
PP1 counter: PP1-alpha phosphatase inhibitors, primary screen, counter-screen for PP5 inhibitor project, biochemical, fluorescence, OMFP substrate, single point; AID 2235, 2010; 0.9% of 320,000 active; inhibition, % at 6.7 µM; Serine/threonine-protein phosphatase PP1-alpha catalytic subunit (Homo sapiens), P62136; purified PP1alpha;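 active means inhibition above the mean inhibition of all tested compounds plus 3 SD, computed separately for each screening campaign, cut at about 15% in these data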
H9c2 protect: cardioprotection against H2O2-induced cell death, primary screen, uHTS, H9c2 cells, ATPLite luminescence; H9c2 cardiomyocytes, H2O2 injury protection, 2 h; 0.63% of 360,000 active; protection from H2O2 cell death, % at 20 µM; AID 588492, 2011;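 active means compounds giving at least 50% protection of heart cells from peroxide-induced death in the single-dose screen, raw or plate-pattern-corrected value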;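 further: 0% = DMSO wells with peroxide and 100% = DMSO wells without peroxide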
ATG4B inh: ATG4B protease inhibitors, primary screen, biochemical, fluorescence, uHTS; Cysteine protease ATG4B (Homo sapiens), Q9Y4P1; ATG4B cleavage of LC3-PLA2, NBD-HPC fluorescence, 1 h; inhibition, % at 8.33 µM; 0.51% of 340,000 active; AID 504462, 2011; in the data active means inhibition above about 40%
Target sequence (Q9Y4P1 whole entry, looked up): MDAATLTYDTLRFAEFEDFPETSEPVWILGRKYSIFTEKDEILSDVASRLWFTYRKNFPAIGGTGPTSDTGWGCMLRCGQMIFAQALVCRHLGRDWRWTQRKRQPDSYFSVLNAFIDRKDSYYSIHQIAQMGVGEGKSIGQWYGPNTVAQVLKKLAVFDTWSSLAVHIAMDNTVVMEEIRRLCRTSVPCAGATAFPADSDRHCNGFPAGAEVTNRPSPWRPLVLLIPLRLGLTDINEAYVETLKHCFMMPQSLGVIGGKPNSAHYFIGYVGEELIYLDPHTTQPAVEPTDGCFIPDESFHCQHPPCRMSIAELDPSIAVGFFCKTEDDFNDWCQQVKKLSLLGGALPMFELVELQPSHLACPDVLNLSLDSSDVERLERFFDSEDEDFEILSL
* = called active by the depositor; . = no result shown. The list is not random: actives were taken first. Their share in the collection is about 1.9%.

SMILES	PP5 primary	PP1 counter	H9c2 protect	ATG4B inh
O=C(COC(=O)Cc1cccc(F)c1)NCCc1ccccc1	-2	-2	0	-7
Cn1c2c(c(=O)n(C)c1=O)C(c1ccc(Br)cc1)Nc1ccccc1O2 (centres undefined)	2	-3	51*	-2
COc1ccc(C2/C=C\CN(C(=O)Nc3ccccc3-c3ccccc3)CC(=O)N2Cc2ccc(F)cc2)cc1 (centres undefined)	5	16*	1	29
CCCC(=O)Nc1cc(C(=O)O)ccc1Sc1ccccc1	-2	-2	-6	-3
CNC(=O)c1ccc(-c2sc3nc(N4CCOCC4)c4c(c3c2N)CC(C)(C)OC4)o1	3	2	97*	-21
Cc1ccc(C(=O)Nc2nc(C(N)C(C)C)cs2)cc1 (centres undefined)	.	.	2	.
COc1cc(-c2nnc3sc(-c4ccco4)nn23)cc(OC)c1OC	-3	-1	12	1
Cc1cc(N=Cc2cc(Br)ccc2O)no1	0	-4	57*	1
Cc1nc2ccccc2c2oc(C(=O)Nc3ccc(C(C)C)cc3)cc12	2	-3	26	-3
O=C(Cn1cnc2sc(-c3ccccc3)cc2c1=O)NCCc1ccccc1	0	0	2	0
O=C1/C(=C\c2ccccc2)SC(=S)N1CCC(=O)N1CCCCC1CCO (centres undefined)	1	4	-12	8
O=C(CCCn1c(SCC(=O)NC2CCCCC2)nc2ccccc2c1=O)NCC1CCCO1 (centres undefined)	0	0	12	1
O=C(NO)c1ccc(C(=O)N(C2CCCCC2)C2CCCCC2)cc1	0	6	81*	1
O=C(OCC(=O)N1CCCCCC1)c1n[nH]c(=O)c2ccccc12	-3	-5	51*	3
Cc1cccc(C2CN(C)CCc3c2cc(O)c(O)c3Cl)c1 (centres undefined)	-1	-4	45	-3
Cc1nc2ccccc2c2oc(C(=O)Nc3ccc4c(c3)OCCO4)cc12	2	-2	100*	0
O=c1[nH]c2ccccc2c2ccccc12	1	7	71*	3
CC1CN(/C=C/C=O)C(C)CC1OC(=O)c1ccccc1 (centres undefined)	-1	3	-5	6
CCOC(=O)c1sc(-c2ccc(C(F)(F)F)cc2)nc1O	-1	17*	0	-2
O=C(CSc1nc(O)cc(=O)n1-c1ccccc1)Nc1ccc2c3c(cccc13)CC2	2	16*	0	-3
CCn1c(SCC(=O)N2CCC(C)CC2)nc2c1c(=O)n(C)c(=O)n2C	1	-3	-1	-3
COC(=O)c1cc2ccc(OC)cc2c2cc(OC)c(OC)cc12	.	.	55*	-5
O=C1NC(=O)c2cc([N+](=O)[O-])cc3cccc1c23	.	.	55*	3
CCOc1ccc(S(=O)(=O)N2CCCCC2)cc1NC(=O)CCNC(=O)c1ccco1	.	.	-4	-6
COc1cc2oc3ccc(C#Cc4ccc(N)cc4)cc3c(=O)c2cc1OC	-1	2	57*	3
SMILES	PP5 primary	PP1 counter	H9c2 protect	ATG4B inh
Cc1ccc(NC(=O)CC(=O)c2ccc([N+](=O)[O-])cc2)cc1S(=O)(=O)Nc1cccc(Cl)c1	6	17*	-24	30
COc1cc(-c2nn3c(-c4ccccc4)nnc3s2)cc(OC)c1OC	4	0	15	0
CCOC(=O)c1cc(-c2csc(-c3ccc(C(F)(F)F)cc3)n2)on1	0	-1	-7	-5
CCc1ccc(NC(=O)Cn2cc([N+](=O)[O-])nc2C)cc1	.	.	-3	-1
Cc1nn(-c2ccccc2)c(C)c1C(=O)OCC(=O)N1c2ccccc2NC(=O)C1(C)C	5	-1	99*	0
O=C(Cc1n[nH]c(=O)c2ccccc12)NCc1ccc(Cl)cc1	-2	-2	67*	-2
COc1cc(/C=N/NC(=O)c2[nH]nc3c2CCc2ccccc2-3)ccc1O	4	2	54*	-21
C/C(=N\NC(=O)C(C)Oc1ccc([N+](=O)[O-])cc1)c1ccccn1 (centres undefined)	0	-3	50*	2
CC(=O)c1ccc(NC(=O)NC2CCCc3ccccc32)cc1 (centres undefined)	-1	-5	3	40
C/C(=N\Nc1nnc2c3ccccc3n(C)c2n1)c1ccc(C)o1	0	2	70*	-15
COc1cc(/C=C2/SC(=S)N(Cc3ccccc3)C2=O)cc(Cl)c1O	0	-2	-16	26
COc1cccc(Nc2nc(C(N)CCc3ccccc3)cs2)n1 (centres undefined)	.	.	-13	.
COc1cccc(/C=C2\SC(=S)N(CCC(=O)NNC(=O)c3ccccc3OC)C2=O)c1	-1	4	0	0
O=c1[nH]c2cccc(Cl)c2c2ccccc12	.	.	51*	.
CCOc1ccc2nc(NC(=O)CN3C(=O)NC4(CCCC4)C3=O)sc2c1	1	-4	-8	1
Cc1ccc(NC(=O)c2cc(=O)c3ccccc3o2)cc1S(=O)(=O)N1CCCCC1	1	2	16	-5
COc1cccc(/C=N/NC(=O)CN2CC(c3ccccc3)CC2=O)c1O (centres undefined)	0	0	56*	6
COC(=O)N1C(=O)[C@@](c2ccccc2)(C(C)C)N1C(=O)OC	-1	-4	3	-7
O=C(CN1CCN(S(=O)(=O)c2ccc(Cl)c(Cl)c2)CC1)N1CCCC1	-1	-1	3	-2
Oc1ccc2oc3c(c2c1/C=N/n1cnnc1)CCCC3	5	0	60*	-15
CC1C(=O)N(Cc2cn(Cc3ccco3)nn2)CCS(=O)(=O)N1Cc1ccc(-c2ccc(Cl)c(Cl)c2)cc1 (centres undefined)	.	.	-7	.
Cc1c(C(=O)N2CCC[C@H]2C(N)=O)oc2c(F)cccc12	.	.	0	7
C(=C\c1nnc2c3ccccc3ncn12)/c1ccccc1	0	3	2	-1

Source: PubChem (several laboratories)
